In the supplement of paper PMC3334620:
The full ranking holds about 33,000 sequences; the median of “E-score (-0.5 to 0.5)” is about -8e-05, and the highest 2% start at about 0.23. This is one part of a sample in which the highest values are shown more often than they occur.

Target: T1, Nrg2 (UniProt P38082)
T1 sequence: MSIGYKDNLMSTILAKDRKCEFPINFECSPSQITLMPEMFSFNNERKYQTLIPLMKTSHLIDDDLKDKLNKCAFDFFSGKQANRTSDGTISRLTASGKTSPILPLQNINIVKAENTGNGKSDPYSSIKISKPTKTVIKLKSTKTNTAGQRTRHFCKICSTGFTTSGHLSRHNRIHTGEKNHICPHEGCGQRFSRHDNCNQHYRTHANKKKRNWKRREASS
Experiment: PBM E-score (8-mer binding enrichment) (E-score (-0.5 to 0.5)); higher = stronger / more preferred TF binding
Settings: protein concentration: 100 nM; construct: GST-full length
Method: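 Universal 'all 10-mer' protein binding microarrays (Agilent AMADID 015681) probed with GST-tagged S. cerevisiae TFs (full-length or DBD) made by in vitro transcription/translation (PURExpress), about 100-200 nM. Bound TF was detected with fluorescent anti-GST. Each ungapped 8-mer (which stands for itself and its reverse complement) is scored by the PBM enrichment score (E-score), a modified Wilcoxon-Mann-Whitney statistic from -0.5 to +0.5, computed with the Universal PBM Analysis Suite. Scale: above 0.35 generally sequence-specific binding.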

Sequence	PBM E-score
CCCGCAAG	-0.15
GGCGGGAA	-0.11
CGCTACAG	-0.103
ATCATCAG	0.0405
GACAACTA	0.158
GATGAAAA	0.0467
ACTAGAGT	-0.204
CTTCTTGA	-0.0331
CAATCGAA	0.258
AAACTAGG	-0.0197
ACATAATA	0.295
CCCTTACG	-0.128
CGCCCTGA	0.167
AAATTCGC	0.234
CCAAAGCA	0.119
CTGCGCTC	-0.146
TACTAAAA	0.0854
GAGGCAAC	-0.192
CAGAGTCC	0.0801
GCATTGCC	-0.0164
TAAAATGA	0.254
AAGGAGAC	-0.156
TCCCTGCA	0.25
GCCGGATA	0.0712
AGCATAGA	-0.0952

Sequence	PBM E-score
AACGGCAA	0.156
AGTCCAAC	0.0694
ATACTATC	0.013
AACCCATA	0.24
ATGAAGTG	0.235
GCCGCCAC	-0.231
CATTGCAA	-0.00795
AGGGTGCA	0.256
ATACTGTC	0.256
GATTGGCA	-0.0954
GATACATA	0.246
CACACCAA	0.063
ACACTACA	0.108
CAGTTGGA	-0.00944
CAAATAGA	0.296
AGGCTTCC	0.0147
AACCCCTG	0.055
CATTAAGA	-0.214
TCCTAAAA	-0.251
GGATAGCA	0.0845
CTTAACAA	0.107
CCGGAGCC	-0.189
AATTGGGT	0.26
ACATATAA	0.211
TCATGCAA	0.192

Sequence	PBM E-score
CAAAAGGA	-0.0703
GCATTCCC	-0.0654
GGAACTCA	-0.0697
CAGTTGCC	-0.092
AAATTGCA	0.232
CAGCGTTC	0.0488
GCCCCTTA	0.114
ACTCGAGC	0.073
CTTTAATA	0.125
GATCGCGA	0.168
AGGTAGAT	-0.104
AATAAGAT	0.0228
ATTTTCGC	0.131
ATTGGCCA	0.171
CTCGATTA	0.251
ATTCATAC	0.238
AGTATGAT	0.223
AGTCCCTG	0.294
GAACAAAC	0.323
TAGAGCTA	-0.161
CCCTGCCC	-0.1
GATTAAAA	0.157
GACAGTGC	0.0298
CGAGCTTA	-0.0737
CAATATTA	0.154

Sequence	PBM E-score
CCCACCCA	0.0597
CCGCAGAG	-0.193
AACCTGAT	0.0634
AGGGGCCC	0.276
CACTAATA	0.133
GAGTTTCA	0.00699
ACTCAATC	0.0391
ACAACATC	-0.042
ATCTCGCA	0.0354
GATTTCGC	0.281
ACAGCTGA	0.0892
GGTCCAGA	0.125
GAATTTGC	0.172
GATATATC	0.0168
GGACCACC	0.0365
CAGGGGCG	0.252
GCATAGTA	0.23
AATAGTTC	0.0571
CTTGATAA	0.147
AAACCCTA	0.184
CTGCGATC	0.0398
ATCGCGCC	0.201
CACAGCCA	-0.0609
GCGCGCGC	0.415
AAGAGATT	0.00595

Sequence	PBM E-score
AAGAATGT	0.107
ACCAATAT	0.213
AAATATTA	0.247
CACTAAAA	0.256
ATTTTGAC	0.232
AATCGCAG	0.16
CGCCGCTC	0.0612
GAATCAGA	0.23
CCCCTGCG	-0.0622
AGTAGGTC	-0.219
CCCTGTGA	0.059
ACAATACG	0.0515
TCTGACCA	0.216
GAACAATA	0.277
CTATCTCA	0.0251
AGCCTGGG	-0.159
TATCTCAA	0.267
ACGAAGAC	-0.135
AAGGCGGG	-0.208
GCCTGAGC	-0.213
AACGGATA	0.258
CTGCACGA	0.0401
CGAGATAG	0.0116
TCAGTGCA	0.0253
CGAGTTTA	0.0171

Sequence	PBM E-score
ATTAACTA	0.136
GATATATA	0.247
GTTGATAA	0.232
CCGCCAGA	-0.0239
GAGAGAAC	-0.0345
AGTAATAG	0.247
CGATATAG	0.14
TAACTAGA	0.256
AAGGGACG	0.207
GAGTAGGC	-0.0622
ATGTTCTC	-0.0462
GGTCTCGA	0.0782
GTAAACAC	-0.0176
AGGCGCCC	-0.0716
ATCCAAAT	0.0165
AGCAAGGG	0.261
ACATCAAT	0.079
CCCTGAAC	0.282
TTACTAAA	0.123
CGACGAAA	0.0993
GAGACTAA	-0.027
CATGGCCA	-0.042
GCCTGAGA	-0.0991
AACAATCC	0.241
CGTTGACA	0.00462

Sequence	PBM E-score
AAGGGATC	0.135
ACTACGTA	0.0132
CGCATGCC	0.145
GTCTAAAA	-0.0766
AACAAGTT	-0.0278
CCCATGAC	-0.0865
ACAACACA	0.0869
CTAAATAC	0.0507
ATATACTC	0.0973
AGTCCCTA	0.0553
AGTCGACC	-0.0853
ACGCGAAA	0.242
AATGCACC	0.0152
TAAGAACA	0.26
AGAATCAT	0.0757
AGTTCTAG	-0.0512
CGCTACTC	-0.0612
AAATAATC	0.0163
ACTAGGAA	-0.094
AACCTTAG	-0.109
CGCCGGAC	0.0155
GATAAATC	0.023
AATCCTCC	-0.123
GCTGGAAC	-0.144
GAGCAAGA	-0.00443

Sequence	PBM E-score
CAGCAGCC	0.0863
ACTACTAC	0.0486
CGAATGAG	0.0496
AACTACAT	-0.038
GGGCTGCA	0.0573
AAAATGAC	0.0768
GTGGGCTA	-0.14
AATGGAAT	0.241
ATGAAGTC	-0.0277
TGTTGCAA	0.268
AGGGTTTA	0.235
AATGGAAG	0.0112
AAGAGAAG	-0.0556
ATTAATTA	0.117
AGGGTACT	0.255
AAGCGCTA	0.0465
AGCAAGAA	0.0497
AATATATA	0.0908
ATCTCCAC	-0.0729
TCTGCAAA	-0.0511
AAATTCCA	0.254
AGCCGACT	-0.111
AGAGAAAG	-0.00961
CGAGCGAC	-0.0894
AACCCGTA	-0.0217

Sequence	PBM E-score
GGACCCCA	0.236
ACTCGGAC	0.0898
TCTCTTAA	0.123
CATGAATC	0.115
GCCCACCC	0.184
AAATGCTA	0.0225
AAATTGTA	0.0349
AGGTACTA	0.0762
AACAAACA	0.22
CTTATTAA	0.196
TGAACAAA	0.244
ATACCTTC	-0.0248
ATTTACAA	0.0879
CAGAAAGG	0.0423
ATTATGCA	-0.00258
CTTTTAAA	-0.168
AAATCGCC	0.00869
AAGGGTAG	0.0465
ATAAGAAT	0.135
AGTAGTTG	0.253
CGCAAGGC	0.203
CGCACGAG	-0.0371
AAAACTAA	0.234
AGCCGCGA	-0.0535
AGTATTTA	0.0065

Sequence	PBM E-score
ACAGAATA	0.148
ACAGGGCA	0.195
CGGCCGAA	0.0577
CTAAATGA	0.0289
GTCCAGAC	-0.175
TATGTTAA	-0.127
GGGTTTAA	0.0664
AACTCAAG	-0.0395
CACAAGAA	0.245
ATATTAAT	0.286
AAGGGACT	0.123
GGTCTACA	-0.0592
AATATGGA	0.0669
AGTATATA	0.327
GAATCCTC	-0.1
AGCGCGAG	0.0635
ACATAGAA	0.157
GAGCGCGC	0.263
TACTAATA	0.0648
ACAGCTTC	-0.102
CTAGATGA	-0.0603
ATTTCTCA	0.0394
CGATTCGA	0.27
GACCCTCC	0.16
ATGGGTAG	-0.13

Sequence	PBM E-score
GGTCTTGA	-0.0327
AACTGCAT	0.232
ATCAAAAG	0.00066
ATTTTGAG	0.0761
ATCGCGCG	0.241
AAAGCTTG	0.00751
CTCCTGAC	0.0802
GCTTCGTA	-0.102
GCTCAGCA	-0.133
GGATCTGA	-0.0992
AACAGGCC	-0.202
GGGAGGAC	0.0465
CTGTGCTC	0.0672
ACTGGCCT	-0.0393
AACCCCAA	0.147
TCACTGCA	0.167
CGGAACAA	0.122
CGAATCAC	0.117
ATGAGACA	0.0867
CTACTATC	0.247
ATACAACA	0.246
CAAGTTGG	0.225
ATCATTTA	0.0968
AATATAAG	0.258
AAAGATAC	0.232

Sequence	PBM E-score
CCGTTCAG	0.00062
GTAGTGGA	0.152
CCCCACCC	0.162
TACAAACA	0.243
AATGCGAG	0.107
GCCGCAAA	0.157
AGAGATTC	0.0502
CCCCAGAA	-0.0495
AGAATCAG	0.272
TAATATGA	0.0376
ACAGTGGT	0.0526
GCCACGGA	-0.0858
TATATATA	0.269
CTTGCAAC	0.124
CAAACTCC	0.0622
GTACGCAA	-0.131
GTTTACTA	0.155
TAACTCGA	0.294
ATAAGAAA	0.101
AATCTAAC	0.0101
GAATACAA	0.107
CTAAATCA	0.0351
TAAGTGAA	0.0844
CAGTATGG	0.0291
ACTGCTCC	0.0162

Sequence	PBM E-score
CATAATTA	0.173
GGATACAA	0.0295
AATTTCCG	0.206
CGCAACTA	0.244
GCAAGATA	0.229
CCTATATA	0.0688
AAATCCAC	0.082
ACGGTCCA	-0.162
CGGCATTA	0.0976
CGCGCGTA	0.133
ATATGATG	0.0173
ACTTCCTG	0.0859
AACTTTGA	-0.0178
GCTATATA	0.0573
AAGATCGT	0.0712
GGGACGAA	0.0439
CATGCGCA	0.164
AAGGACTC	-0.0561
CCGAAACA	0.102
ACGGTCCG	-0.231
GCAAAACC	0.0964
AGCGGCCT	-0.275
AAGCAGTA	-0.0813
CTAAATTA	0.127
GAAAGAAC	0.0456

Sequence	PBM E-score
CAGACCAA	0.0347
CGCGCGTC	0.262
CTTTCGCA	-0.0222
CCCAGGGA	0.124
AAAATAGA	0.118
AAACCCAA	0.0986
AGGGACGA	0.248
CCATGCAA	0.247
CATGGGAA	0.0176
CAAACGAA	-0.0374
ATCCTGAA	0.125
GAACCCAA	0.0482
CCGCGCGA	0.202
TCATTGAA	-0.122
ACGGACGT	-0.169
GTTGTTAA	0.241
GAATTCGC	0.141
ATCAAAAT	-0.0176
CATTTCCA	0.237
